Source: PubChem BioAssay (NCI)
This is part of a sample that, as a whole, favours compounds with a hit. Of some 79,000 tested, about 15% had one in any assay. The source made the active and inactive calls. Cut-off read from the data, not from the text of the source: active = growth inhibition above about 70%; inactive = the rest.

Key:
[1] = NCI Yeast Anticancer Drug Screen. Data for the rad50 strain (AID 155);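 note: 0% = growth of vehicle-only cultures of the same strain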; settings: S. cerevisiae rad50 strain growth inhibition; at 50.0 µM; active compounds read high
How it was run: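 Compounds were tested on a yeast strain with an engineered DNA damage repair alteration; the reported value is growth inhibition normalised to vehicle treatment.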

[2] = NCI Yeast Anticancer Drug Screen. Data for the sgs1 mgt1 strain (AID 161);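 note: 0% = growth of cultures given vehicle only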; settings: S. cerevisiae sgs1 mgt1 strain, at 50.0 µM, active compounds read high
How it was run: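 Growth of a repair-deficient yeast mutant was monitored after compound treatment and expressed as inhibition relative to vehicle-treated cultures.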

[3] = NCI Yeast Anticancer Drug Screen. Data for the cln2 rad14 strain (AID 165);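 note: 0% = growth equal to vehicle treated cultures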; settings: S. cerevisiae cln2 rad14 strain, at 50.0 µM, active compounds read high
How it was run: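 Growth inhibition, relative to vehicle-treated controls, is the read-out. The test organism is a yeast strain with defined genetic alterations, cln2 rad14.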

[4] = NCI Yeast Anticancer Drug Screen. Data for the bub3 strain (AID 167); settings: S. cerevisiae bub3 mutant strain, at 50.0 µM, active compounds read high
How it was run: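 Growth of a checkpoint-deficient yeast mutant is measured after compound exposure. Values represent inhibition relative to vehicle.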

[5] = NCI Yeast Anticancer Drug Screen. Data for the mlh1 rad18 strain (AID 175); settings: S. cerevisiae mlh1 rad18 strain growth inhibition; at 50.0 µM; active compounds read high
How it was run: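 Cells of a genetically altered yeast strain, deficient in DNA damage repair, were treated with compound. Their growth was then compared with that of vehicle-treated cultures to give inhibition.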

| Compound | growth inhibition [1] | growth inhibition [2] | growth inhibition [3] | growth inhibition [4] | growth inhibition [5] |
| --- | --- | --- | --- | --- | --- |
| CCOC(=O)C(CCCCC(CN(CC)CC)(C(=O)OCC)c1ccccc1)(CN(CC)CC)c1ccccc1 (stereo not given) | 29.4% (inactive) | 11.7% (inactive) | 0.65% (inactive) | 2% (inactive) | 12.3% (inactive) |
| COC(C)CCOC(=O)c1ccccc1 (stereo not given) | -33% (inactive) | -14.2% (inactive) | -29.7% (inactive) | -29.9% (inactive) | -31.2% (inactive) |
| OCc1ccc(F)cc1CO | -12.4% (inactive) | -2.85% (inactive) | -17.1% (inactive) | -11.2% (inactive) | 11.9% (inactive) |
| CN(C)CC1CCC/C(=C\c2ccc(N(C)C)cc2)C1=O (stereo not given) | -18.6% (inactive) | -9.85% (inactive) | 12.2% (inactive) | 6.2% (inactive) | -34.3% (inactive) |
| Cc1ccc2c(c1)NC(C1Nc3cc(C)ccc3O1)O2 (stereo not given) | -0.3% (inactive) | -1.25% (inactive) | -46.5% (inactive) | -16.9% (inactive) | -12.2% (inactive) |
| O=C(O)C1CC2CC(=O)C1C2 (stereo not given) | 12.8% (inactive) | -0.85% (inactive) | -9.75% (inactive) | 3.4% (inactive) | 9% (inactive) |
| O=c1[nH]cc(S)c(=O)[nH]1 | 15.8% (inactive) | -15.4% (inactive) | -9.35% (inactive) | -9.7% (inactive) | -0.35% (inactive) |
| Cc1cc(C)c(F)c(C)c1N | -32.5% (inactive) | -22% (inactive) | -19.4% (inactive) | -22.1% (inactive) | -4.3% (inactive) |
| Cc1ccc2c(c1)CN(C)c1ccc(C)cc1CN2C | 17.4% (inactive) | 22.9% (inactive) | 21.8% (inactive) | 9.65% (inactive) | 31.1% (inactive) |
| Cc1nn(C(N)=S)c(C)c1N=Nc1ccc(Cl)cc1 | 9.6% (inactive) | 10.8% (inactive) | -62.8% (inactive) | -8.35% (inactive) | 19.9% (inactive) |
| O=C1CC2CCCC23CC2(CCN13)OCCO2 (stereo not given) | -3.15% (inactive) | -0.3% (inactive) | -27.4% (inactive) |  | 6.35% (inactive) |
| CCC1(COC(NC(=O)c2ccccc2)(C(F)(F)F)C(F)(F)F)COC1 | -14.2% (inactive) | -32.2% (inactive) | 14.1% (inactive) | -24.2% (inactive) | 7.05% (inactive) |
| O=C(NCCCl)NCc1ccco1 | -6.6% (inactive) | -3.55% (inactive) | -39.2% (inactive) | -4.85% (inactive) |  |
| Cc1c(-c2ccccc2)c(=O)oc2ccc(Cl)cc12 | -34% (inactive) | 1.1% (inactive) | -9.85% (inactive) | -14.9% (inactive) |  |
| NC(CCCNc1nc(O)c(-c2ccccc2)c(=O)[nH]1)C(=O)O (stereo not given) | -12.9% (inactive) |  | -44% (inactive) | -10.3% (inactive) | -3.55% (inactive) |
| CCCCN(CCCC)CC(O)c1cc(-c2ccc(Cl)cc2)nc2cc(OC)c(OC)cc12 (stereo not given) | 99% (active) | 99.7% (active) | 98.8% (active) | 51.8% (inactive) | 69.9% (inactive) |
| COc1ccc(OCOCOc2ccc(OC)cc2)cc1 | -8.05% (inactive) | 12.2% (inactive) | -285% (inactive) | 42.9% (inactive) | -27.8% (inactive) |
| CCc1cccc(C)c1NC(=O)C1=C(C)NC(C)=C(C(=O)Nc2c(C)cccc2CC)C1c1ccc([N+](=O)[O-])cc1 | 40.8% (inactive) | 42.2% (inactive) | 18.4% (inactive) | 36.9% (inactive) | 46.7% (inactive) |
| O=C1C=C(c2ccccc2)CC1 | -17.8% (inactive) | -6.05% (inactive) | 8.4% (inactive) | 13.1% (inactive) | 0.95% (inactive) |
| C=C(C)C1CC=C(C)/C(=N\O)C1 (stereo not given) | -5.15% (inactive) | -17.4% (inactive) | 3.05% (inactive) | 15% (inactive) | -5.6% (inactive) |

| Compound | growth inhibition [1] | growth inhibition [2] | growth inhibition [3] | growth inhibition [4] | growth inhibition [5] |
| --- | --- | --- | --- | --- | --- |
| N#Cc1c2c(c(N=P(c3ccccc3)(c3ccccc3)c3ccccc3)n3c1nc1ccccc13)CCCC2 | 44.6% (inactive) | 14.9% (inactive) | 41.9% (inactive) | 30% (inactive) | 26.9% (inactive) |
| Cc1cc(C)c(C(=O)CCC(=O)O)c(C)c1 | 11.8% (inactive) | 16.6% (inactive) | 17.9% (inactive) | -4.7% (inactive) | 16.6% (inactive) |
| C=C(C)CCC[C@@H](C)C1CCC2(C)[C@@H]3CCC4C(C)(C)[C@@H](O)CC[C@@]45C[C@@]35CC[C@]12C (stereo not given in full) | 31.1% (inactive) | 25.4% (inactive) | 0.5% (inactive) | 18% (inactive) | 23.1% (inactive) |
| N#Cc1cc2c(n(C3OC(CO)C(O)C(O)C3O)c1=S)CCCCCC2 (stereo not given) | 31% (inactive) | 17.8% (inactive) | 10.4% (inactive) | -3.55% (inactive) | 37.1% (inactive) |
| OCC1CCN(CCOCc2ccccc2)C1 (stereo not given) | 9.25% (inactive) | -2.3% (inactive) | -32.5% (inactive) | -7.05% (inactive) |  |
| CC1(C)COC(c2ccc(C(C)(C)C)cc2C(O)(c2cc(C(C)(C)C)ccc2C2=NC(C)(C)CO2)c2cc(C(C)(C)C)ccc2C2=NC(C)(C)CO2)=N1 | -8.8% (inactive) | 7% (inactive) | -5.5% (inactive) | 28.6% (inactive) | -1.1% (inactive) |
| O=C1CCCCc2ccccc21 | -39.1% (inactive) | -7.95% (inactive) | -7% (inactive) | -25.1% (inactive) | -8.25% (inactive) |
| NC(CCCCC1CCCCC1)C(=O)O (stereo not given) | -5.75% (inactive) | -18.1% (inactive) | -37.4% (inactive) | -28.4% (inactive) | -2.95% (inactive) |
| CC(C)NC(=O)OCc1c(COC(=O)NC(C)C)c2n(c1-c1ccc(Cl)c(Cl)c1)CCS2(=O)=O | -0.5% (inactive) | 4.5% (inactive) | -36.1% (inactive) | -1.95% (inactive) | 8.15% (inactive) |
| COC(=O)C(Cc1c[nH]c2ccccc12)NC(=O)C(Cc1cnc[nH]1)NC(=O)C1CCC(=O)N1C(=O)OCc1ccccc1 (stereo not given) | -10.2% (inactive) | -2% (inactive) | -2.35% (inactive) | -1.35% (inactive) | -5.1% (inactive) |
| O=C(Nc1ccc(S(=O)(=O)Nc2nccs2)cc1)c1cccnc1Nc1cccc(Cl)c1 | 36.6% (inactive) | 22.2% (inactive) | 1.15% (inactive) | 13.4% (inactive) | 61.2% (inactive) |
| C#CCC1(C(=O)OCC)C(=O)c2ccccc2N(C)C1=O (stereo not given) | 16.9% (inactive) | 31.1% (inactive) | 11.4% (inactive) | 14% (inactive) | 6.95% (inactive) |
| COC1(OC)N=C(N)C2(C#N)/C(=N/N(C)C)CC(C)C12C#N (stereo not given) | 11.9% (inactive) | -18.4% (inactive) | -16.1% (inactive) | -22.8% (inactive) | -40.7% (inactive) |
| CS(=O)CCN=Cc1ccc(N=Nc2ccc(O)cc2)cc1 (stereo not given) | 5.8% (inactive) | -0.85% (inactive) | -33.4% (inactive) | 13.5% (inactive) | 2.65% (inactive) |
| CCCc1nc2c([nH]1)c(=O)n(C)c(=O)n2C | 22.6% (inactive) | 3.5% (inactive) | 9.85% (inactive) | -21.1% (inactive) | 22.6% (inactive) |
| O=C(O)C12CC3(C(=O)O)CC(C(=O)O)(CC(C(=O)O)(C1)C3=O)C2=O | -11.3% (inactive) | -24.4% (inactive) | -4.15% (inactive) | -28.1% (inactive) | 17.3% (inactive) |
| CC(C)(C)N1CC(C(O)c2ccccc2)C1c1ccccc1 (stereo not given) | -8.05% (inactive) | -17.2% (inactive) | -13.6% (inactive) | -11.4% (inactive) | -2.5% (inactive) |
| Cc1ccc(C(=O)Nc2ccc(S(=O)(=O)O)c3cc(S(=O)(=O)O)cc(S(=O)(=O)O)c23)cc1N | -28.1% (inactive) | -54.5% (inactive) | 1.7% (inactive) | -13.2% (inactive) | -28.2% (inactive) |
| C/C(=N/C(=O)NN)c1ccc(Cl)cc1 | 34.2% (inactive) | 42.9% (inactive) | 2.35% (inactive) | 37.2% (inactive) | 31.9% (inactive) |
